About 410 targets per protein were measured; listed, in parts, are those with the strongest signals and a random draw of the rest.
Legend:
Assay in all cases: glycan array binding signal (z-score within array); higher = stronger binding
Conditions in all cases: glycan notation: IUPAC condensed, linker removed
GalNAc(b1-3)Gal = target: GalNAc(b1-3)Gal
How it was run: (§1)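 From the Consortium for Functional Glycomics database, 3228 arrays were curated, keeping only those whose protein sequence was available. Binding is given as a within-array Z-score averaged across arrays sharing a protein sequence and across linkers. Negative Z-scores can be read as non-binding.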

[1] = target: GalNAc(b1-3)Gal(a1-4)Gal(b1-4)GlcNAc(b1-3)Gal(b1-4)Glc
How it was run: as §1

[2] = target: GalNAc(b1-4)GlcNAc(b1-2)Man(a1-3)[GalNAc(b1-4)GlcNAc(b1-2)Man(a1-6)]Man(b1-4)GlcNAc(b1-4)GlcNAc
How it was run: as §1

GalNAc(b1-6)GalNAc = target: GalNAc(b1-6)GalNAc
How it was run: as §1

GalNAc3S(b1-4)GlcNAc3S = target: GalNAc3S(b1-4)GlcNAc3S
How it was run: as §1

[3] = target: GlcNAc(a1-4)Gal(b1-4)GlcNAc(b1-3)Gal(b1-4)[Fuc(a1-3)]GlcNAc(b1-3)Gal(b1-4)[Fuc(a1-3)]GlcNAc
How it was run: as §1

[4] = target: GlcNAc(b1-2)[GlcNAc(b1-4)]Man(a1-3)[GlcNAc(b1-4)][GlcNAc(b1-2)[GlcNAc(b1-6)]Man(a1-6)]Man(b1-4)GlcNAc(b1-4)[Fuc(a1-6)]GlcNAc
How it was run: as §1

[5] = target: GlcNAc(b1-3)Gal(b1-4)GlcNAc(b1-3)Gal(b1-4)GlcNAc(b1-2)Man(a1-3)[GlcNAc(b1-3)Gal(b1-4)GlcNAc(b1-3)Gal(b1-4)GlcNAc(b1-2)Man(a1-6)]Man(b1-4)GlcNAc(b1-4)GlcNAc
How it was run: as §1

[6] = target: GlcNAc(b1-3)Gal(b1-4)GlcNAc(b1-3)[GlcNAc(b1-3)Gal(b1-4)GlcNAc(b1-3)]GalNAc
How it was run: as §1

[7] = target: Man(a1-2)Man(a1-3)[Man(a1-6)]Man(a1-6)[Man(a1-2)Man(a1-3)]Man(b1-4)GlcNAc(b1-4)GlcNAc
How it was run: as §1

Man(b1-4)GlcNAc = target: Man(b1-4)GlcNAc
How it was run: as §1

Neu5Ac(a2-3)Gal = target: Neu5Ac(a2-3)Gal
How it was run: as §1

[8] = target: Neu5Ac(a2-3)Gal(b1-3)GalNAc(b1-4)Gal(b1-4)Glc
How it was run: as §1

[9] = target: Neu5Ac(a2-3)Gal(b1-4)GlcNAc(b1-2)Man(a1-3)[Neu5Ac(a2-3)Gal(b1-4)GlcNAc(b1-2)Man(a1-6)]Man(b1-4)GlcNAc(b1-4)[Fuc(a1-6)]GlcNAc
How it was run: as §1

[10] = target: Neu5Ac(a2-6)Gal(b1-3)GlcNAc(b1-3)[Gal(b1-4)GlcNAc(b1-6)]Gal(b1-4)Glc
How it was run: as §1

[11] = target: Neu5Ac(a2-6)Gal(b1-4)GlcNAc(b1-2)Man(a1-3)[Gal(b1-4)GlcNAc(b1-2)Man(a1-6)]Man(b1-4)GlcNAc(b1-4)GlcNAc
How it was run: as §1

[12] = target: Neu5Ac(a2-6)Gal(b1-4)GlcNAc6S
How it was run: as §1

[13] = target: Neu5Gc(a2-3)Gal(b1-4)[Fuc(a1-3)]GlcNAc
How it was run: as §1

B1: B1567 (Bifidobacterium sp) (protein)
chain: MKFTTAKKAVALTGAVAMLVSVAACGSDSGKSSQPAQDSDVKEITVWAWEPSLTQVAKDFEKETGIKVDLKNVGTNTKEYTQLDNAIEAGSGAPDVAQVEYYAVPQYAIKGNLLDITDKTSGYKDFYTPGPWASVQFAGKVYGLPMDSGPMAFFYNKEVFDKAGVDAEQIKTWDQYYDAAKKIHALGDNYYITSDTGDAGFFDSMTWLAGAKPFQTSSDGSEVTVNLTEDKGVKTFTDFWQKLLDEGLLDTKTAGWSEDWFKGMVDGTIASLFTGAWMPANLANSAADGAGKWRVTQMPTADGSTTNSENGGSSLAVLASTKKADAAYQFIEYANHGAGVATRVAGGAFPADKASLEKDSFKNATTVKNADGQDVDYFGGQKYNEVLAQAAENVSSGYQFLPFEVKARTIFGDYFGKSYTGDQKLSDGVAAWQKALQDYGKDQGFTVK
glycan array binding signal (z-score) (GalNAc(b1-3)Gal): -0.116
glycan array binding signal (z-score) [1]: -0.139
glycan array binding signal (z-score) [2]: 0.398
glycan array binding signal (z-score) (GalNAc(b1-6)GalNAc): -0.095
glycan array binding signal (z-score) (GalNAc3S(b1-4)GlcNAc3S): -0.058
glycan array binding signal (z-score) [3]: 0.042
glycan array binding signal (z-score) [4]: -0.12
glycan array binding signal (z-score) [5]: 0.008
glycan array binding signal (z-score) [6]: -0.052
glycan array binding signal (z-score) [7]: 0.007
glycan array binding signal (z-score) (Man(b1-4)GlcNAc): -0.154
glycan array binding signal (z-score) (Neu5Ac(a2-3)Gal): -0.108
glycan array binding signal (z-score) [8]: -0.112
glycan array binding signal (z-score) [9]: -0.063
glycan array binding signal (z-score) [10]: -0.118
glycan array binding signal (z-score) [11]: -0.128
glycan array binding signal (z-score) [12]: -0.094
glycan array binding signal (z-score) [13]: -0.036
